# Screening results (PubChem BioAssay)
# LDHA block: qHTS assay for inhibitors of human lactate dehydrogenase. L-lactate dehydrogenase A chain (Homo sapiens), P00338. activity change, % (values are at about 110 or 230 µM). purified LDHA, NADH/diaphorase-resazurin fluorescence; active compounds read low. 480,000 compounds, 0.15% hits; in the data active = activity change below about -30%; inconclusive = mostly about -25% to -30%
#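 Enzyme activity of human lactate dehydrogenase 5 (2 nM; 0.06 mM NADH, 0.2 mM pyruvate, 5 min, RT) is measured via a resazurin/diaphorase fluorescence readout of residual NADH.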
# RORg inh: qHTS for inhibitors of ROR gamma transcriptional activity; Potency, µM (doses to about 53.6 µM), actives largely listed as inhibitors; Nuclear receptor ROR-gamma (Mus musculus), P51450; AID 2551, 2010; 310,000 compounds, 5.4% hits; Drosophila S2 Gal4-RORgamma UAS-luciferase reporter, 20 h; also: nearly all actives have a fitted effect of over 60% in size
# Target sequence (P51450 whole entry, looked up, the tested form may be a part): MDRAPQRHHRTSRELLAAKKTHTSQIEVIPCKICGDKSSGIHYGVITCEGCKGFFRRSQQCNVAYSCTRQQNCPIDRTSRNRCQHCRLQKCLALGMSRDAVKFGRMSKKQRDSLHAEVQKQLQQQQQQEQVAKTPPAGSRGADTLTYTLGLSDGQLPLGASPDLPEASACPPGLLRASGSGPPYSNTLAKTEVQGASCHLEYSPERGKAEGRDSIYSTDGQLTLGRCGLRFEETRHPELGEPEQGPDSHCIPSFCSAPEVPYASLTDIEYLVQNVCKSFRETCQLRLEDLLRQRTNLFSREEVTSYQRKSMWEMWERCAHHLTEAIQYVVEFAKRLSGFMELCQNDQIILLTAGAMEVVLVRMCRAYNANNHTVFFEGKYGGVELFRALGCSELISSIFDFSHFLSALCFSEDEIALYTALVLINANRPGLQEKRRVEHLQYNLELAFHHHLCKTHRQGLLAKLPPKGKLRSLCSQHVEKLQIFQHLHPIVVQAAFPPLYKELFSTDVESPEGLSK
#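 Compounds are pin-transferred onto Drosophila Schneider cells expressing a copper-inducible Gal4–ROR gamma transactivation domain fusion. After 1 hr, copper sulfate is added to 700 uM final; luciferase is read 20 hr later.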
# TDP1 cell CPT: qHTS for Inhibitors of human tyrosyl-DNA phosphodiesterase 1 (TDP1): qHTS in cells in presence of CPT | chicken DT40 Tdp1-/-;hTDP1 cells + 20 nM CPT, ATP luminescence, 48 h | Potency, µM (series often up to 46.2 µM), actives largely listed as inhibitors | 420,000 compounds, 12% hits; also: nearly all actives have a fitted effect of over 55% in size
#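 Chicken DT40 Tdp1-/- cells complemented with human TDP1, 400 cells/well, exposed to compounds plus 20 nM camptothecin for at least 48 h at 37 C; viability read as ATP content by CellTiter-Glo luminescence.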
# IL1B secr inh: qHTS for Inhibitors of Inflammasome Signaling: IL-1-beta AlphaLISA Primary Screen. 360,000 compounds, 4.7% hits. THP-1 LPS/ATP IL-1B secretion, AlphaLISA, 16 h; active compounds read low. activity change, % at 57.5 µM; in the data active = activity change below about -50%; inconclusive = mostly about -30% to -49%
#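 Secreted IL-1B measured by AlphaLISA bead assay after 16 h compound exposure of THP-1 cells; compounds (final up to 57.5 uM) added 1 h before LPS (250 ng/mL) and ATP (1.25 mM) stimulation; lower signal means less secretion.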
# TDP1 cell noCPT: qHTS for Inhibitors of human tyrosyl-DNA phosphodiesterase 1 (TDP1): qHTS in cells in absence of CPT; 420,000 compounds, 15% hits; AID 686978, 2013; DT40 Tdp1-/- hTDP1 cells, no CPT, ATP luminescence, 48 h; Potency, µM (highest dose often 46.2 µM), hits mostly inhibitors; also: nearly all actives have a fitted effect of over 55% in size
#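 Chicken DT40 Tdp1-/- cells stably complemented with human TDP1 were seeded at 400 cells/well with DMSO in place of 20 nM camptothecin. After compound pinning, cells grew at least 48 hr at 37 °C; viability read by CellTiter-Glo luminescence.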
# Gal4-VP16 FLuc: VP16 counterscreen qHTS for inhibitors of ROR gamma transcriptional activity | Drosophila S2 Gal4-VP16 UAS-luciferase, luminescence, 20 h | Potency, µM (series often up to 53.6 µM), actives largely listed as inhibitors | 310,000 compounds, 3.5% hits;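 also: Gal4-VP16 expression switched on by copper sulfate through the metallothionein promoter; nearly all actives have a fitted effect of over 50% in size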
# A number is an active result; – = inactive; ? = inconclusive; · = no result given; [ ] = dose if it differs, or a comment. Shown are actives, neighbours in structure and some others; about 18% of the full set was active somewhere. Unless noted, calls follow the shape of the dose curve; as a rule, active = well fitted curve in the direction sought with a large enough effect; inconclusive = small, poorly fitted or top-dose-only effect, or another doubt; inactive = no such curve, though single readings can be large; an effect the other way counts as inactive or inconclusive.
SMILES,LDHA block,RORg inh,TDP1 cell CPT,IL1B secr inh,TDP1 cell noCPT,Gal4-VP16 FLuc
Cc1ccc[n+](CC(=O)/C=C2\N(C)c3ccccc3C2(C)C)c1,–,?,1.2µM,–,1.6µM,–
CCCCC1CCC(C(=O)Nc2ccc(OC)c3ncccc23)CC1 (stereo unspecified),-30,·,·,·,·,·
CCCS(=O)(=O)NCc1ccc2c(c1)cc(C)n2C,–,–,–,-69,–,–
Cc1ccc2nc(SCC(=O)N3c4ccccc4CC3C)c(C)cc2c1 (stereo unspecified),–,–,23.1µM,–,14.6µM,–
Cc1ccccc1NC(=O)c1oc(=O)c2ccccc2c1-c1ccccc1,–,–,–,–,?,–
O=C(/C=C/c1ccccc1)NC(=S)N1CCSCC1,–,7.9µM,–,–,–,10µM
O=S(=O)(c1ccccc1)N1CCC2(CCCN(c3ccccc3)C2)CC1,·,–,–,·,?,–
COc1ccc(C(=O)NC(=S)NNC(=O)Cc2cccs2)cc1,–,6.3µM,?,–,?,?
CC(=O)NCCc1nc2ccccc2n1CCOc1ccc(C)cc1,–,–,?,–,?,–
CCOC(=O)c1c(C)[nH]c(C(=O)CSc2nncn2C)c1C,–,·,·,·,·,·
CCCCCCCCCCCCCCCC[n+]1ccc(/C=C/c2c(C)[nH]c3ccccc23)cc1,·,·,1µM,·,0.398µM,·
C(=C\c1ccccc1)/CSc1nnc(-c2ccccc2)n1Cc1ccco1,–,–,5.17µM,–,4.61µM,?
CCC(C)c1ccc(O)c(NC(=O)c2cccnc2)c1 (stereo unspecified),–,–,?,–,?,–
CCCCn1c(=O)n(CC(=O)Nc2cccc(C(C)=O)c2)c(=O)c2c1ncn2Cc1ccco1,–,·,·,·,·,·
O=P(c1ccccc1)(c1ccccc1)C(c1ccco1)N1CCOCC1 (stereo unspecified),–,2.2µM,?,–,?,–
Cc1[nH]c2ccccc2c1SCCNC(=O)c1cccs1,–,·,·,·,·,·
O=c1c(Cl)c(N2CCCCC2)cnn1-c1nc2ccccc2[nH]1,–,0.89µM,?,–,21µM,1.3µM
CN(C)/C=C/C(=O)c1ccc2noc(-c3ccccc3)c2c1,–,–,?,-52.4,?,–
CSC[C@@H]1NC(=S)N(c2ccc(C)cc2)C1=O,–,–,5.2µM,–,2.3µM,–
CCCCC(c1nnnn1CC1CCCO1)N1CCN(c2nc3ccccc3s2)CC1 (stereo unspecified),–,–,23µM,–,?,–
CCCCn1c(=NC(=O)c2ccco2)c(C(=O)OCC)cc2c(=O)n3cccc(C)c3nc21,–,–,?,–,13µM,–
NC(=O)c1ccccc1NC(=O)CC12CC3CC(CC(C3)C1)C2,–,–[1.91 µM],20.6µM,–,?,–
COc1ccc(N2C(=O)C3C(C2=O)C(C(=O)c2ccc(Cl)cc2)N2CCCC32)cc1 (stereo unspecified),–,?,?,·,?,?
Cc1cc(C)nc(/N=C(\N)Nc2ccc(S(N)(=O)=O)cc2)n1,–,–,–,–,?,–
CCn1cc(CNC(=O)c2cc(-c3ccc(C)c(C)c3)nc3ccccc23)cn1,–,·,·,·,·,·
SMILES,LDHA block,RORg inh,TDP1 cell CPT,IL1B secr inh,TDP1 cell noCPT,Gal4-VP16 FLuc
NC(=O)c1ccc(NC(=O)Cn2nc(-c3cccs3)c3ccccc3c2=O)cc1,–,·,·,·,·,·
COc1ccc(CCn2cnc3c2c(=O)n(C)c(=O)n3C)cc1,–,·,·,·,·,·
COc1cc(C(=O)Nc2nc3ccc(C)cc3s2)ccc1OCc1c(C)noc1C,–,–,17.8µM,–,17.8µM,–
COc1ccc(/C=C(\C#N)c2nc3ccccc3[nH]2)cc1I,–,·,·,·,·,·
O=C1Nc2cc(C(=O)NCCCN3CCOCC3)ccc2S/C1=C/c1cccc(Cl)c1,–,–,?,–,?,–
Cc1ccc(NC(=O)c2ccccc2NS(=O)(=O)c2ccc(F)cc2)cc1S(=O)(=O)N1CCCCC1,–,?,16µM,–,12µM,10µM
CC(NCc1ccc(OCc2ccc(Cl)cc2)cc1)C(O)c1ccccc1 (stereo unspecified),–,35µM,15µM,-103,?,?
CN(C)c1ccc(/C=N/NC(=O)c2ccc(Cl)cc2)cc1,–,8.91µM,–,–,–,–
c1ccc(CSc2ncnc3c2ncn3C2CCCCO2)cc1 (stereo unspecified),–,·,–,-50.3,?,·
CCC(C)N1C(=O)/C(=C/c2c(NCCCOC(C)C)nc3c(C)cccn3c2=O)SC1=S (stereo unspecified),–,–,?,–,9.2µM,–
Cc1ccc(CNC(=O)c2nccnc2N)cc1,–,·,·,·,·,·
Cc1cc2cc(CNC(=S)NCc3ccccc3)ccc2n1C,–,18µM,–,–,–,?
CCC1CCCCN1C(=O)Cn1c(=O)n(CCCCCC(=O)NCc2ccccc2Cl)c(=O)c2sccc21 (stereo unspecified),–,·,?,·,18µM,·
Cc1ccccc1COc1ccc(/C=C(\C#N)C(N)=O)cc1,–,–,–,–,–,–
Cc1ccc(Cl)cc1Nc1nn2c(=O)c3ccc(C(=O)NC4CCC(C)CC4)cc3nc2s1 (stereo unspecified),–,·,–,·,?,·
CCOC(=O)c1c(NC(=O)CC2SC(N)=NC2=O)sc2c1CCC(C)C2 (stereo unspecified),–,–,–,-52,–,–
O=C(NC(c1ccc(Cl)cc1)c1ccccn1)C1CCN(CCOc2ccc(Cl)cc2Cl)CC1 (stereo unspecified),–,·,?,–,18µM,·
Cc1ccc(NC(=O)CC2CC3CCC2C3)cc1 (stereo unspecified),–,·,·,·,·,·
COC(=O)c1cc(NC(=O)C(C)N(c2ccc(C)c(C)c2)S(C)(=O)=O)ccc1Cl (stereo unspecified),–,·,·,·,·,·
COCCCN1C(=O)c2[nH]nc(-c3ccccc3O)c2C1c1cccc(Cl)c1 (stereo unspecified),–,?,20.6µM,–,2.91µM,?
CCC(=O)N1CCN(c2ccc(Cl)cc2NC(=O)c2ccc3c(c2)OCCO3)CC1,–,–,16µM,–,?,–
COc1ccc(CC(=O)Nc2cccc(-c3nnc(-c4ccco4)o3)c2)cc1,–,–,7.3µM,–,7.3µM,–
O=C(NNC(=O)c1ccccc1[N+](=O)[O-])c1ccccc1[N+](=O)[O-],–,–,–,–,–,–
COc1cc(C(=O)OCC(=O)c2ccccc2)ccc1OCc1ccc(Cl)cc1,–,·,·,·,·,·
